Among the test systems are HCT-15 colon; HT29 colon; SNB-75 CNS; SNB-19 CNS; U251 CNS; PC-3 prostate; SK-MEL-5 melanoma; UACC-62 melanoma; LOX IMVI melanoma; SK-MEL-28 melanoma; SK-MEL-2 melanoma; EKVX NSCLC; SN12C renal; UO-31 renal; TK-10 renal; ACHN renal; CAKI-1 renal; A498 renal; CCRF-CEM leukemia; MOLT-4 leukemia.
Assay in all cases: NCI-60 one-dose screen, 48 h (100 = growth as untreated, 0 = no growth, -100 = all killed)
Conditions in all cases: 10 µM unless noted

Our source for the growth values is PubChem BioAssay (NCI).

The structures appear in SMILES notation. Where “and” joins values, the source holds several entries; their conditions need not be identical. Equal entries are not always repeated. The panel holds about 83,000 compounds, 20% with a hit somewhere; the sample as a whole holds those more often.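 In brief: 96-well plates, 48 h treatment, single concentration, percent growth endpoint.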 A structure can be active in one record and inactive in another. Calls of active or inactive are those of the source. The calls were made as follows: active = growth percent below 10; inactive = the rest.

For `Cc1cccc(/C=C\C(=O)c2ccccc2)c1`, the growth with HCT-15 colon is 89% (inactive) and 101% (inactive); in the test with HT29 colon, 91.9% (inactive) and 98.7% (inactive); in the test with SNB-75 CNS, 90.5% (inactive) and 112% (inactive); in the test on SNB-19 CNS it was 86.7% (inactive) and 103% (inactive); with U251 CNS, 64.8% (inactive) and 91.7% (inactive); in the test with PC-3 prostate it was 86.3% (inactive) and 82.7% (inactive). Besides, the growth with SK-MEL-5 melanoma was 106% (inactive) and 95% (inactive); with UACC-62 melanoma, 90.2% (inactive) and 105% (inactive); with LOX IMVI melanoma, 85.3% (inactive) and 93.5% (inactive); in the test on SK-MEL-28 melanoma, 110% (inactive) and 120% (inactive); in the test on SK-MEL-2 melanoma, 100% (inactive) and 103% (inactive); in the test on EKVX NSCLC, 97.8% (inactive) and 101% (inactive). The growth was 89.7% (inactive) and 102% (inactive) in the test on SN12C renal; 67.3% (inactive) and 82.2% (inactive) in the test with UO-31 renal; 86.9% (inactive) and 96.3% (inactive) with TK-10 renal; 124% (inactive) and 110% (inactive) with ACHN renal; 92.8% (inactive) and 95.1% (inactive) in the test on CAKI-1 renal; 95.2% (inactive) and 68.2% (inactive) in the test with A498 renal. Besides, the growth in the test on CCRF-CEM leukemia was 78.9% (inactive) and 64.5% (inactive); in the test with MOLT-4 leukemia, 91.5% (inactive) and 49.1% (inactive).
Turning to `OC1CCC(Oc2cccc3cnc(Nc4ccc5nc[nH]c5c4)nc23)CC1` (stereo unspecified), the growth is 5.3% (active) and 81% (inactive) in the test with HCT-15 colon; 2.98% (active) and 46% (inactive) in the test with HT29 colon; -22.7% (active) and 37.5% (inactive) in the test with SNB-75 CNS; 9.42% (active) and 41.1% (inactive) in the test on SNB-19 CNS; 3.2% (active) and 27.7% (inactive) in the test on U251 CNS; 3.19% (active) and 35.5% (inactive) with PC-3 prostate. The growth in the test on SK-MEL-5 melanoma was -6.41% (active) and 47.6% (inactive); in the test on UACC-62 melanoma, -4.06% (active) and 46.2% (inactive); in the test with LOX IMVI melanoma it was 6.32% (active) and 39.2% (inactive); in the test with SK-MEL-28 melanoma it was 5.62% (active) and 66.4% (inactive); with SK-MEL-2 melanoma, -33.7% (active) and 84.8% (inactive); with EKVX NSCLC it was -33.9% (active) and 52.7% (inactive). Besides, the growth in the test on SN12C renal was 10.2% (inactive) and 38.4% (inactive); in the test on UO-31 renal, 8.29% (active) and 49.1% (inactive); in the test on TK-10 renal, 6.96% (active) and 46.2% (inactive); with ACHN renal it was 12.8% (inactive) and 41.9% (inactive); in the test on CAKI-1 renal it was 13.5% (inactive) and 62.8% (inactive); in the test on A498 renal, -32.6% (active) and 43.1% (inactive). Also, in the test with CCRF-CEM leukemia, the growth was -14.6% (active) and 15.4% (inactive).
`Cn1c(SSc2ccc(-c3cccnc3)n2C)ccc1-c1cccnc1`: the growth was 111% (inactive) and 104% (inactive) in the test with HCT-15 colon; 110% (inactive) and 115% (inactive) in the test on HT29 colon; 89.4% (inactive) and 97.7% (inactive) with SNB-75 CNS; 110% (inactive) and 109% (inactive) in the test on SNB-19 CNS; 72.6% (inactive) and 106% (inactive) in the test with U251 CNS; 65% (inactive) and 68.2% (inactive) in the test on PC-3 prostate. Moreover, the growth is 95.6% (inactive) and 91.6% (inactive) with SK-MEL-5 melanoma; 82.5% (inactive) and 109% (inactive) in the test on UACC-62 melanoma; 59% (inactive) and 98.2% (inactive) in the test with LOX IMVI melanoma; 98.9% (inactive) and 104% (inactive) in the test with SK-MEL-28 melanoma; 106% (inactive) and 107% (inactive) with SK-MEL-2 melanoma; 94.8% (inactive) and 99.5% (inactive) in the test with EKVX NSCLC. Besides, the growth is 100% (inactive) and 114% (inactive) in the test with SN12C renal; 95.8% (inactive) and 104% (inactive) with UO-31 renal; 117% (inactive) and 102% (inactive) in the test with TK-10 renal; 119% (inactive) and 108% (inactive) with ACHN renal; 94.3% (inactive) and 103% (inactive) in the test on CAKI-1 renal; 82.2% (inactive) and 95.7% (inactive) in the test with A498 renal. Besides, the growth with CCRF-CEM leukemia was 45.2% (inactive) and 68.6% (inactive).
Regarding `O=S(=O)(Nc1ccccc1)C1CCCCC1`, the growth was 109% (inactive) and 102% (inactive) in the test with HCT-15 colon; 99.1% (inactive) and 99.6% (inactive) in the test with HT29 colon; 86.7% (inactive) and 94.7% (inactive) in the test on SNB-75 CNS; 101% (inactive) and 107% (inactive) in the test with SNB-19 CNS; 109% (inactive) and 102% (inactive) in the test on U251 CNS; 92.6% (inactive) and 105% (inactive) in the test on PC-3 prostate. Also, the growth is 110% (inactive) in the test with SK-MEL-5 melanoma; 92.6% (inactive) and 105% (inactive) in the test on UACC-62 melanoma; 109% (inactive) and 95.5% (inactive) in the test with LOX IMVI melanoma; 110% (inactive) and 108% (inactive) with SK-MEL-28 melanoma; 103% (inactive) in the test on SK-MEL-2 melanoma; 104% (inactive) and 97.2% (inactive) in the test on EKVX NSCLC. Besides, the growth in the test with SN12C renal was 94.9% (inactive) and 120% (inactive); in the test with UO-31 renal it was 77.2% (inactive) and 88.3% (inactive); with TK-10 renal, 103% (inactive) and 102% (inactive); in the test on ACHN renal it was 110% (inactive) and 103% (inactive); in the test on CAKI-1 renal it was 86.5% (inactive) and 98.7% (inactive); in the test with A498 renal, 104% (inactive) and 95.9% (inactive). In addition, in the test on CCRF-CEM leukemia, the growth is 105% (inactive).
On to `ClC/C=C/CSc1ncnc2nc[nH]c12`, for which the growth in the test with HCT-15 colon was 104% (inactive) and 99.7% (inactive); in the test with HT29 colon, 98.4% (inactive) and 95.2% (inactive); in the test with SNB-75 CNS, 108% (inactive) and 92.7% (inactive); in the test on SNB-19 CNS it was 98.6% (inactive) and 102% (inactive); with U251 CNS, 96.7% (inactive) and 102% (inactive); in the test on PC-3 prostate it was 100% (inactive) and 98.1% (inactive). For the same molecule, the growth with SK-MEL-5 melanoma was 100% (inactive) and 112% (inactive); with UACC-62 melanoma it was 99.9% (inactive) and 103% (inactive); with LOX IMVI melanoma, 98.7% (inactive) and 97.3% (inactive); in the test on SK-MEL-28 melanoma it was 111% (inactive) and 101% (inactive); in the test with SK-MEL-2 melanoma, 5.9% (active) and 112% (inactive); in the test with EKVX NSCLC, 105% (inactive) and 104% (inactive). The growth in the test with SN12C renal was 105% (inactive) and 100% (inactive); in the test with UO-31 renal, 85.9% (inactive) and 87.1% (inactive); in the test on TK-10 renal, 108% (inactive); in the test on ACHN renal, 103% (inactive) and 99.2% (inactive); in the test on CAKI-1 renal, 106% (inactive) and 111% (inactive); in the test with A498 renal it was 91.4% (inactive) and 117% (inactive). The growth in the test with CCRF-CEM leukemia is 90.7% (inactive).
